From PubChem BioAssay (EPA / NIEHS)
The source made the active and inactive calls. Rule for the calls: active = hit-call score of the fitted dose curve at least 0.9, where 1 is the maximum; inactive = score below 0.9.

biological target: Hepatocyte nuclear factor 6 (Homo sapiens) (UniProt Q9UBC0); test: ATG_HNF6_CIS: Attagene CIS-FACTORIAL HepG2 Assay for human Hepatocyte Nuclear Factor 6 (HNF6) (AID 2282952); conditions: HepG2 Attagene cis-factorial HNF6 reporter transcription; actives raise or lower the signal
Procedure: ATG_CIS is a cell-based, multiplexed-readout assay that uses HepG2, a human liver cell line, with measurements taken at 24 hours after chemical dosing in a 24-well plate.ATG_HNF6_CIS is one of 52 assay component(s) measured or calculated from the ATG_CIS assay. It is designed to make measurements of mRNA induction, a form of inducible reporter, as detected with fluorescence intensity signals by Reverse transcription polymerase chain reaction (RT-PCR) and Capillary electrophoresis technology.Data from the assay component ATG_HNF6_CIS was analyzed into 1 assay endpoint. This assay endpoint, ATG_HNF6_CIS, was analyzed with bidirectional fitting relative to DMSO as the negative control and baseline of activity. Using a type of inducible reporter, measures of mRNA for gain or loss-of-signal activity can be used to understand the reporter gene at the transcription factor-level as they relate to the gene ONECUT1. Furthermore, this assay endpoint can be referred to as a primary readout, because this assay has produced multiple assay endpoints where this one serves a reporter gene function. To generalize the intended target to other relatable targets, this assay endpoint is annotated to the dna binding intended target family, where the subfamily is homeobox protein.
Human liver HepG2 cells are transiently transfected with multiple reporter transcription units (MRTUs) in 6-well plates using FuGene 6 reagent (Roche; 3 ml FuGene/1 mg DNA). The MRTU constructs are regulated by a cis-regulating element (promoter). […] A major difference between the CIS and TRANS system is that in CIS activities of endogenous TFs are measured, whereas the TRANS assay evaluates changes in activities of exogenous, chimeric NR-Gal4 proteins. […] At the end of 24 hour incubation, total RNA was isolated using TriZol reagent (Invitrogen). The isolated RNA is then reverse-transcribed using oligo(dT) primer and Mo-MLV reverse transcriptase (Invitrogen) with DNAse I (Ambion) treatment for 30 min. The one-tenth of the produced cDNA was amplified by PCR using Taq DNA polymerase (Invitrogen) and two reporter sequence-specific primers. The PCR products were fluorescently labeled by primer extension with 6-arboxyfluorescein (6-FAM) 5'-labeled reporter sequence-specific primer (2 min at 95 C, 20 s at 68 C and 10 min at 72 C) and these products were digested with 5U of HpaI (New England Biolabs) for 2h at 37 C. The fragments were purified using Qiaquick PCR columns (Qiagen), analyzed on an ABI 3130xL genetic analyzer (Applied Biosystems) with peak positions identified by using a set of X-rhodamine (ROX)-labeled MapMarker1000 molecular weight standards (BioVentures). The raw capillary electrophoresis data was processed using Attagraph software (Attagene).

Hepatocyte nuclear factor 6 (Homo sapiens), sequence (Q9UBC0 whole entry, looked up): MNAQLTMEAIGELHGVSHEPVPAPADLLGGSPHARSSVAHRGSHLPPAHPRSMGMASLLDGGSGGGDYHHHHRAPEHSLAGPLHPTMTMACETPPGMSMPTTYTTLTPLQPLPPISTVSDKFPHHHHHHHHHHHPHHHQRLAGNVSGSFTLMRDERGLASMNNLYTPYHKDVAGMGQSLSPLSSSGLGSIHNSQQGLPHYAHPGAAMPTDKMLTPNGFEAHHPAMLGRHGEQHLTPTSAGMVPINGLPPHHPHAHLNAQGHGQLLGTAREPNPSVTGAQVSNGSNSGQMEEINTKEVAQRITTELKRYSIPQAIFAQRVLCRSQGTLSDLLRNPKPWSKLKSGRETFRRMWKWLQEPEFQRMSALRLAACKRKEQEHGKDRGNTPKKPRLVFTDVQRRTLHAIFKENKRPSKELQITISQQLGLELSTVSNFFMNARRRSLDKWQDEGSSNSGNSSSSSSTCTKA

Q: For `CO[C@H]1/C=C/O[C@@]2(C)Oc3c(C)c(O)c4c(O)c(c(/C=N/N5CCN(C)CC5)c(O)c4c3C2=O)NC(=O)/C(C)=C\C=C\[C@H](C)[C@H](O)[C@@H](C)[C@@H](O)[C@@H](C)[C@H](OC(C)=O)[C@@H]1C`, which outcome is on record?
A: inactive

Q: With `CC/C(=C(/CC)c1ccc(O)cc1)c1ccc(O)cc1` as the compound, how does the outcome read?
A: inactive

Q: `CCCCCCCCCCCC[N+](C)(C)C` was tested. Which outcome did it give?
A: inactive

Q: Which outcome does the source give for `CC(O)CC(C)(C)O` (stereo not given) here?
A: inactive

Q: `CCN(Cc1cccc(S(=O)(=O)O)c1)c1ccc(C(=C2C=CC(=[N+](CC)Cc3cccc(S(=O)(=O)O)c3)C=C2)c2ccccc2S(=O)(=O)[O-])cc1` was tested. Which outcome did it give?
A: inactive

Q: With `OCCO` as the compound, how does the outcome read?
A: inactive

Q: For `CN(C[C@@H](CC[N+]12CCC(C3CCCCC3)(CC1)CC2)c1ccc(Cl)c(Cl)c1)C(=O)c1cc(C(F)(F)F)cc(C(F)(F)F)c1`, which outcome is on record?
A: inactive

Q: How did the outcome turn out when `CCCCCCCCOC(=O)c1cc(O)c(O)c(O)c1` was run?
A: inactive

Q: For `CC1=CC(=O)/C(=C(/C)O)C(=O)O1`, which outcome is on record?
A: inactive

Q: Which outcome does the source give for `C[C@]12CC[C@@H]3c4ccc(O)cc4CC[C@H]3[C@@H]1CC[C@H]2O` here?
A: inactive

Q: For `C[C@]12CC[C@@H]3c4ccc(O)cc4CC[C@H]3[C@@H]1CCC2=O`, which outcome is on record?
A: inactive

Q: `O=C(Nc1ccc(Cl)cc1)Nc1ccc(Cl)c(Cl)c1` was tested. Which outcome did it give?
A: inactive

Q: `O=CCCCC=O` was tested. Which outcome did it give?
A: inactive

Q: `NC(=O)c1nc(-c2cccc(-c3cc(F)ccc3OCC(F)(F)C(F)(F)F)c2)n[nH]1` was tested. Which outcome did it give?
A: inactive

Q: Which outcome does the source give for `Cc1cn([C@H]2C[C@H](N=[N+]=[N-])[C@@H](CO)O2)c(=O)[nH]c1=O` here?
A: inactive

Q: How did the outcome turn out when `CC(=O)N1CCN(c2ccc(OC[C@H]3CO[C@](Cn4ccnc4)(c4ccc(Cl)cc4Cl)O3)cc2)CC1` was run?
A: inactive

Q: How did the outcome turn out when `CCCCOC(=O)c1ccc(O)cc1` was run?
A: inactive

Q: `c1ccc(C[n+]2cccc3ccccc32)cc1` was tested. Which outcome did it give?
A: inactive

Q: Which outcome does the source give for `Clc1cc(Cl)c2c(c1)N=C1CCCCCN1C2` here?
A: inactive

Q: `CCN(Cc1cccnc1)C(=O)c1cccc(Cl)c1[C@]1(C)C(=O)N(Cc2ccc(OC)cc2OC)c2ccc(Cl)cc21` was tested. Which outcome did it give?
A: inactive

Q: `CCCC(=O)OCCC(C)C` was tested. Which outcome did it give?
A: inactive

Q: Which outcome does the source give for `CN1C(=O)N(c2ccccc2Br)Cc2cnc(Nc3ccc4c(c3)OCC(CO)O4)nc21` (stereo not given) here?
A: inactive

Q: `O=c1[nH]sc2ccccc12` was tested. Which outcome did it give?
A: inactive

Q: For `Cc1oc2c(NC(=O)c3c(Cl)cccc3Cl)cccc2c1C(C)(C)O`, which outcome is on record?
A: inactive

Q: With `Oc1ccccc1` as the compound, how does the outcome read?
A: inactive

Q: For `CCO[Si](CCCNC(N)=O)(OCC)OCC`, which outcome is on record?
A: inactive

Q: With `COc1cc(C(=O)NC2CCN(C)CC2)ccc1Nc1ncc2c(n1)N(C1CCCC1)CC(F)(F)C(=O)N2C` as the compound, how does the outcome read?
A: inactive

Q: With `CCCCCCCCCCCO` as the compound, how does the outcome read?
A: inactive

Q: With `CCCCCCCCCC(=O)O` as the compound, how does the outcome read?
A: inactive

Q: How did the outcome turn out when `CN(C)c1ccc(C(=C2C=CC(=[N+](C)C)C=C2)c2ccc(N(C)C)cc2)cc1` was run?
A: inactive

Q: How did the outcome turn out when `Cc1ncc(CO)c(CO)c1O` was run?
A: inactive

Q: `CCCOC(=O)c1cc(O)c(O)c(O)c1` was tested. Which outcome did it give?
A: inactive

Q: For `CCN(CC)C(=O)c1cc(S(=O)(=O)Cc2ccccc2)c(N2CCC(c3ccccc3)CC2)cc1N(CC)CCN(C)C`, which outcome is on record?
A: inactive

Q: Which outcome does the source give for `CCOC(=O)O[C@H](C)OC(=O)c1ccc2c(c1)cc(C(=O)NC1CCN(C(C)C)CC1)n2Cc1cc(-c2ccc(Cl)s2)on1` here?
A: inactive

Q: How did the outcome turn out when `c1ccc2n[nH]nc2c1` was run?
A: inactive

Q: How did the outcome turn out when `Cc1c2ccccc2c(C)c2c1ccc1ccccc12` was run?
A: inactive

Q: How did the outcome turn out when `CC[C@H](NC(=O)c1cc(F)ccc1NS(=O)(=O)c1cccc2cccnc12)c1ccccc1` was run?
A: inactive

Q: With `O=C1CCC(C2CCCCC2)CC1` as the compound, how does the outcome read?
A: inactive

Q: With `O=C=NCCCCCCN=C=O` as the compound, how does the outcome read?
A: inactive

Q: For `CC[C@@H]1C[C@H](N(Cc2cc(C(F)(F)F)cc(C(F)(F)F)c2)C(C)=O)c2cc(C(F)(F)F)ccc2N1C(=O)OC(C)C`, which outcome is on record?
A: inactive
